# JMJD2A Tudor = qHTS Assay for Inhibitors of JMJD2A-Tudor Domain; Lysine-specific demethylase 4A (Homo sapiens), O75164; AlphaScreen JMJD2A-Tudor / H3K4me3 peptide binding; Potency, µM (highest dose often 114 µM), for the others: at the top dose activity change, negative = inhibition, most hits filed as inhibitors; 4.4% of 390,000 active; AID 504339, 2011; also: % is scaled to controls: 0 for no effect and ±100 for the full control effect; nearly all actives have a fitted effect of over 50% in size
# HP1b binding inh = HTS for Inhibitors of HP1-beta Chromodomain Interactions with Methylated Histone Tails; Chromobox protein homolog 1 (Homo sapiens), P83916; AlphaScreen HP1-beta / biotin-H3K9me3 peptide binding; Potency, µM (highest dose often 114 µM), without a hit: top-dose activity change, negative = inhibition, hits mostly inhibitors; 0.56% of 390,000 active; also: nearly all actives have a fitted effect of over 70% in size
# Target sequence (P83916 whole entry, looked up): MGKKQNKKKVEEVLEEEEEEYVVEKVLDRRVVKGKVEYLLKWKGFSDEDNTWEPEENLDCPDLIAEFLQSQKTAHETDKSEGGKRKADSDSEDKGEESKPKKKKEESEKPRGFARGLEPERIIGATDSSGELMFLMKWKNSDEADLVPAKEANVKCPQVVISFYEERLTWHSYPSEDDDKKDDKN
#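 AlphaScreen: HP1-beta (50 nM) preformed 30 min with biotin-H3(1-18)K9me3 peptide (50 nM) in PBS pH 7.4, 0.01% Tween-20. Compound added for 30 min at RT, then streptavidin donor/nickel chelate acceptor beads (10 ug/mL) for 30 min.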
# Sfp PPTase inh = qHTS Assay for Inhibitors of Bacillus subtilis Sfp phosphopantetheinyl transferase (PPTase) | 4'-phosphopantetheinyl transferase ffp (Bacillus subtilis), Q9F4F7 | Biochemical Sfp PPTase activity, qHTS | Potency, µM, for inactives: largest response in the series, negative = inhibition, usual class: inhibitors | 3.5% of 310,000 active | AID 1490, 2009;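 also: the enzyme is Sfp with the accession as filed and its product quenches rhodamine fluorescence; 0% = enzyme reaction without inhibitor and -100% = no enzyme wells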
#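 After 15 min at room temperature with compound, 15 nM Sfp received 5 uM rhodamine-CoA plus 12.5 uM BHQ-2-ybbR (50 mM Hepes pH 7.6, 10 mM MgCl2). Rate came from the fluorescence difference over 30 min, ex 525/em 598 nm.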
# G9a inh = qHTS Assay for Inhibitors of Histone Lysine Methyltransferase G9a; Histone-lysine N-methyltransferase EHMT2 (Homo sapiens), Q96KQ7; G9a H3K9 monomethylation, AlphaScreen, 2 h; Potency, µM (doses to about 102 µM), for the others: at the highest dose activity, negative = inhibition, hits mostly inhibitors; 8.8% of 350,000 active; also: % is scaled to controls: 0 for no effect and ±100 for the full control effect; nearly all actives have a fitted effect of over 75% in size
# Target sequence (Q96KQ7 913-1193 limits assumed): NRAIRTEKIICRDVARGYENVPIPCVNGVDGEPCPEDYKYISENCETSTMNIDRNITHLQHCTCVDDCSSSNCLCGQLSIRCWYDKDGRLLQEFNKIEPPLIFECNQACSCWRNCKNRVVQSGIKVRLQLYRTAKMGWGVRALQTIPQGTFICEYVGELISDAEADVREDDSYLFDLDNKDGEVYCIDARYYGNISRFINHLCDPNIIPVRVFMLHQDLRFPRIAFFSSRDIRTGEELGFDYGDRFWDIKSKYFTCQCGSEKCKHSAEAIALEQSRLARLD
#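 G9a (20 nM) preincubated 15 min RT with compounds, then 500 nM biotinylated H3K9 peptide and 20 uM SAM added; 2 h RT reaction. Monomethyl-H3K9 product detected by AlphaScreen with anti-H3K9me1 antibody, streptavidin donor and anti-rabbit IgG acceptor beads.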
# TDP1 inh = qHTS Assay for Inhibitors of Tyrosyl-DNA Phosphodiesterase (TDP1). recombinant TDP1, AlphaScreen DNA substrate cleavage. 0.28% of 350,000 active. Potency, µM (series often up to 130 µM), without a hit: at the highest dose activity change, negative = inhibition, hits mostly inhibitors. Tyrosyl-DNA phosphodiesterase 1 (Homo sapiens), Q9NUW8; also: % is scaled to controls: 0 for no effect and ±100 for the full control effect; nearly all actives have a fitted effect of over 40% in size
#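 Here, a 5' biotin and 3' phosphotyrosine-FITC DNA oligonucleotide reports Tdp1 activity: intact substrate bridges AlphaScreen beads, while cleavage leaves a 3' phosphate and drops signal. All incubations at room temperature.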
# BAZ2B inh = qHTS Assay for Inhibitors of BAZ2B | Bromodomain adjacent to zinc finger domain protein 2B (Homo sapiens), Q9UIF8 | AlphaScreen BAZ2B-H3K14Ac peptide displacement | Potency, µM (titrated, usually from 114 µM), for the others: top-dose activity change, negative = inhibition, most hits filed as inhibitors | 4.4% of 360,000 active; also: % is scaled to controls: 0 for no effect and ±100 for the full control effect; nearly all actives have a fitted effect of over 60% in size
#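 In this displacement format the biotinylated H3(5-23) peptide acetylated at Lys14 serves as ligand at 50 nM, with BAZ2B at 50 nM in PBS pH 7.4 containing 0.01% Tween-20. Donor and acceptor beads are 10 ug/mL final.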
# Numbers without * were called inactive; u = inconclusive; x = no result given; [ ] = another dose, or the depositor's remark. An excerpt weighted towards active compounds, which were near 12% of everything screened. Calls follow the shape of the dose curve; as a rule, active = well fitted curve in the direction sought with a large enough effect; inconclusive = small, poorly fitted or top-dose-only effect, or another doubt; inactive = no such curve, though single readings can be large; an effect the other way counts as inactive or inconclusive. Potency is read from the fitted curve at half-maximal effect.
SMILES,JMJD2A Tudor,HP1b binding inh,Sfp PPTase inh,G9a inh,TDP1 inh,BAZ2B inh
C=CCN=C1NN=C(c2cc(C)n(CC=C)c2C)CS1,u,2%,-41%,u,6%,u
N#Cc1c(NC(=O)COC(=O)c2nccnc2N)sc2c1CCCC2,25µM*,0%,x,45µM*,-5%,79µM*
COc1cc2c(cc1OC)C(C)N(C(=O)Cc1ccc(C(F)(F)F)cc1)CC2 (stereo unspecified),-11%,-35%,7%,u,x,-9%
NC(N)=Nc1nc(CSCC/C(N)=N\S(N)(=O)=O)cs1,x,x,-16%,0%[2.33 µM],7%,x
COc1ccccc1N1CCN(C2CC(=O)N(c3cccc(Br)c3)C2=O)CC1 (stereo unspecified),-29%,21%,-12%,x,4%,-3%
CCCCSc1nnc(-c2ccc(NC(=O)CCc3ccccc3)cc2)n1C,-10%,6%,12%,-8%[59 µM],-1%,-5%
Cc1ccc(S(=O)(=O)N(C)CC(=O)NNC(=O)CCC(=O)c2ccc(F)cc2)cc1,-10%,29%,x,x,0%,x
CO[C@H]1COC(=O)[C@H]2CCCN2C(=O)C/C=C\[C@@H](C)[C@H](OC)COC(=O)[C@@H](OCc2ccccc2)/C=C\[C@@H]1C,x,x,4%,x,6%[21 µM],x
Cn1c2ccccc2c(=O)c2c(=O)n(-c3ccccc3)c(-c3ccc(C(C)(C)C)cc3)nc21,-31%,36%,-23%,-6%,0%,-22%
Cc1ccccc1OCCC(=O)N1CCN(S(=O)(=O)c2ccc(Cl)cc2)CC1,-18%,34%,x,45µM*,1%,-28%
CC(C)CN1CCC(C(=O)N2CCN(c3ccccc3F)CC2)CC1,22µM*,u,-6%,10µM*,-8%,u
CN(C)/N=C/C=C1\CCC/C(=C\c2ccc(F)c(F)c2)C1=O,u,u,8.9µM*,u,0%,40µM*
COc1ccc([N+](=O)[O-])c(S(=O)(=O)c2ccccc2)n1,-26%,40%,u,11µM*,10%,-18%
COc1ccc(/C=C/C(=O)NCC(=O)N=Nc2c(O)[nH]c3ccc([N+](=O)[O-])cc23)cc1,u,3%,4%,u,50µM*,79µM*
COc1ccc2nc(-c3ccccc3)[nH]c2c1,-9%,20%,-6%,60%[59 µM],9%,5%
COc1ccc(NS(=O)(=O)c2cc(NC(=O)c3ccco3)ccc2N2CCCC2)cc1,-16%,7%,-11%,40µM*,8%,-7%
CCCOC(=O)c1ccccc1,x,x,-5%,21%[59 µM],9%,x
CCOc1ccc(CCNC(=O)C(CC(C)C)N2Cc3ccccc3C2=O)cc1OCC (stereo unspecified),0%,28%,x,2%[59 µM],4%,0%
O=C(O)CCn1cc(/C=C/C(=O)c2ccc(Cl)cc2)c(-c2ccc(Br)cc2)n1,-35%,3%,1%,79µM*,5%,-35%
CN1CCN(S(=O)(=O)c2ccc(NC(=O)Cc3cccs3)cc2)CC1,-23%,11%,11%,-31%[12.7 µM],-1%,-30%
O=C(O)C1CCCCC1C(=O)NC1C2CC3CC(C2)CC1C3 (stereo unspecified),1%,52%,23%,x,x,-3%
O=S(=O)(c1ccc2c(c1)OCCO2)N1CCN(S(=O)(=O)c2c(F)ccc(O)c2F)CC1,-14%,x,x,x,-1%,x
Cc1ccccc1NC(=O)CSc1nnc(-c2ccco2)n1N,-19%,u,x,7.9µM*,x,13%
O=C(Nc1nc(-c2cccs2)cs1)c1cccc(S(=O)(=O)N2CCCCC2)c1,-29%,23%,19%,13µM*,6%,u
CCc1nnc(NC(=O)c2ccc(S(=O)(=O)N3CCCC(C)C3)cc2)s1 (stereo unspecified),-10%,59%,8%,-4%,6%,-22%
SMILES,JMJD2A Tudor,HP1b binding inh,Sfp PPTase inh,G9a inh,TDP1 inh,BAZ2B inh
O=C(O)c1cccc(-n2cccc2/C=C2\NC(=O)N(Cc3ccc(F)cc3)C2=O)c1,56µM*,79µM*,-25%,22µM*,u,50µM*
NC(=O)N/N=C1\CCS(=O)(=O)c2ccc(F)cc21,-8%,1%,8%,14%,x,1%
O=C(CNC(=O)c1ccc(S(=O)(=O)N2CCCCC2)cc1)N/N=C/c1ccco1,-13%,19%,2%,-19%,7%,-21%
O=c1[nH]c(=S)c2[nH]c(=S)n(-c3ccccc3)c2[nH]1,20µM*,u,x,x,x,x
C#CCOCCOCCOCCNc1nc(N2CCN(C(=O)[C@H](CCCN=C(N)N)n3cc(C(N)[C@H](C)CC)nn3)CC2)nc(N2CCN(C(=O)[C@H](CC(N)=O)n3cc(C(N)[C@@H](C)CC)nn3)CC2)n1 (stereo partly specified),u,81%,x,x,0%,x
CN(C)c1ccc(C(CNS(=O)(=O)c2ccc([N+](=O)[O-])cc2)N2CCCC2)cc1 (stereo unspecified),45µM*,u,x,45µM*,4%,6%
O=c1c2ccccc2n(Cc2cccc(Cl)c2)c(=O)n1CCc1ccccc1,-5%,16%,x,57%[59 µM],0%,17%

# Source: PubChem
